Experimental data from PubChem BioAssay (EPA / NIEHS).
Calls of active or inactive are those of the source. The calls were made as follows: active = hit-call score of the fitted dose curve at least 0.9, where 1 is the maximum; inactive = score below 0.9.

Read-out: Interleukin 17A (IL17A), IL17A (gene 3605)
Assay: BSK_BT_xIL17A: BioMAP Diversity Plus: BT Assay for Interleukin 17A (IL17A) Biomarker Activity (AID 2284229)
Details: primary human B cells with PBMC
Protocol: BSK_BT is a cell-based, multiplexed-readout assay that uses B cell and peripheral blood mononuclear cells, a human vascular primary cell co-culture, with measurements taken at 24 hours after chemical dosing in a microplate: 96-well plate.BSK_BT_xIL17A is an assay component measured in the BSK_BT assay. It measures secreted IL-17A related to regulation of gene expression using LumineX xMAP technology.Data from the assay component BSK_BT_xIL17A was analyzed at the endpoint, BSK_BT_xIL17A, in the positive analysis fitting direction relative to DMSO as the negative control and baseline of activity. Using a type of cytokine quantitation reporter, gain or loss-of-signal activity can be used to understand protein changes. To generalize the intended target to other relatable targets, this assay endpoint is annotated to the 'cytokine' intended target family, where the subfamily is 'interleukins'.
The levels of cell surface (or secreted, indicated by the prefix "s") biomarker endpoints were measured by ELISA. Overt cytotoxicity to cells in confluent adherent cultures (all systems other than the BT system) was assessed by measuring total protein levels using sulforhodamine B (SRB) staining in parallel cultures at the time of biomarker measurements, indicated as SRB endpoints. For proliferation assays for adherent cell types, individual cell types are cultured at sub-confluence and relative cell numbers quantified by SRB staining at time points optimized for each system (48 h: 3C and CASM3C systems; 72 h: BT and HDF3CGF systems; 96 h: SAg system). SRB was performed by staining cells with 0.1% SRB after fixation with 10% TCA and reading wells at 560 nm.Viability and proliferation of PBMC (T cells) was quantified by Alamar Blue reduction for the SAg and BT systems. For PBMC viability (referred to as PBMC Cytotoxicity within the assay endpoint names), cells were plated (75,000/well in a 96-well plate) and then chemical samples added for 1 h before addition of activators, SEB and TSST-1 (20 ng/mL final concentration each). Cells were incubated for 90 h. Then, Alamar Blue (20 uL/well) (Invitrogen, Cat DAL1100) was added for 6 h, and the plates were read with a fluorescence microplate reader at 546/580 nm (excitation/emission). For PBMC proliferation, cells were plated and activated as above but incubated for only 16 h prior to addition of Alamar Blue. Plates were read after 6 h.

Structure (SMILES)	outcome
FC(F)C(F)(F)COCC1CO1 (stereo not drawn)	inactive
FC(F)(F)COC(OCC(F)(F)F)OCC(F)(F)F	inactive
OCCC(F)(F)C(F)(F)C(F)(F)C(F)(F)F	inactive
FC(F)(F)C(F)(F)C(F)(F)C(F)(F)C(F)(F)C(F)(F)I	inactive
O=S(=O)(O)CCC(F)(F)C(F)(F)C(F)(F)C(F)(F)C(F)(F)C(F)(F)F	inactive
O=C(Cl)C(F)(F)C(F)(F)C(F)(F)C(=O)Cl	inactive
OCc1c[nH]c2ccccc12	inactive
NCC(F)(F)C(F)(F)C(F)(F)C(F)(F)F	inactive
S=P(N1CC1)(N1CC1)N1CC1	inactive
C[Si](C)(C)C(F)(F)C(F)(F)C(F)(F)F	inactive
Cc1cccc(O)c1C	inactive
FC(F)=C(F)C(F)(F)C(F)(F)C(F)(F)C(F)(F)C(F)(F)C(F)(F)F	inactive
OC(O)(C(F)C(O)(O)C(F)(F)F)C(F)(F)F	inactive
